About 540 (0.62%) of roughly 87,000 compounds were called active. Entries that show only a call come without a potency. No rule for the calls is given here. This excerpt belongs to a sample that is enriched for actives. Potency and affinity values are given separately.
test: MT1-MMP gene expression reporter suppression – cell-based, luciferase reporter, luminescence (AID 618); settings: MT1-MMP promoter luciferase reporter cells;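 also: actives suppress MT1-MMP promoter-driven transcription so potencies describe inhibitors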

**Q.** For `COc1ccc(OC)c(C(C)NC=O)c1` (stereo unspecified), which outcome is on record?
**A.** inactive

**Q.** With `COC(=O)c1ccc(CSc2nnc(SCc3ccc(C(=O)OC)o3)s2)o1` as the compound, how does the outcome read?
**A.** inactive

**Q.** For `COc1ccc(CN2CC(C(=O)NCc3ccc4c(c3)OCO4)CC2=O)cc1` (stereo unspecified), which outcome is on record?
**A.** inactive

**Q.** Which outcome does the source give for `Cc1nc2ccccc2c(=O)n1C1CCCCCC1` here?
**A.** inactive

**Q.** With `CCc1nnc2n1N=C(c1ccc(OC)cc1)CS2` as the compound, how does the outcome read?
**A.** inactive

**Q.** With `CCNS(=O)(=O)c1ccc(NC(=O)Cc2ccc(F)cc2)cc1` as the compound, how does the outcome read?
**A.** inactive

**Q.** Which outcome does the source give for `OCCN1CCN(Cc2cc(Cl)c3cccnc3c2O)CC1` here?
**A.** inactive

**Q.** For `CCn1c(C)nc2cc(S(=O)(=O)N3CCCC3)ccc21`, which outcome is on record?
**A.** inactive

**Q.** For `Cc1nc(SCC(N)=O)[nH]c(=O)c1Cc1ccc(OC(C)C)cc1`, which outcome is on record?
**A.** inactive

**Q.** Which outcome does the source give for `COc1ccc(-c2c(C)n([O-])c(C)c(C)[n+]2=O)cc1` here?
**A.** inactive

**Q.** Which outcome does the source give for `O=C1CCCC2=C1C(Cc1ccccc1)C1=C(CCCC1=O)O2` here?
**A.** inactive

**Q.** With `Cc1nc2ccc(-c3nc4ccccc4o3)cc2[nH]1` as the compound, how does the outcome read?
**A.** inactive

**Q.** With `O=C(NCC1COc2ccccc2O1)c1c[nH]c2ccc(S(=O)(=O)N3CCOCC3)cc2c1=O` (stereo unspecified) as the compound, how does the outcome read?
**A.** inactive

**Q.** For `Cc1oc(-c2nc3ccccc3n2C)cc1C(=O)c1ccccc1`, which outcome is on record?
**A.** active

**Q.** Which outcome does the source give for `Cc1ccc(NC(=O)NC(=O)N(c2ccccc2)S(C)(=O)=O)cc1` here?
**A.** inactive

**Q.** With `C/C=C(/C(=C/C)c1ccc(O)cc1)c1ccc(O)cc1` as the compound, how does the outcome read?
**A.** inactive

**Q.** For `CCOC(=O)CNC(=O)c1sc2nc(C)cc(C)c2c1N`, which outcome is on record?
**A.** inactive

**Q.** For `O=C1c2ccccc2-c2nccnc21`, which outcome is on record?
**A.** inactive

**Q.** Which outcome does the source give for `c1ccc(Cn2c(-c3cncs3)nc3ccccc32)cc1` here?
**A.** inactive

**Q.** Which outcome does the source give for `N#CC1=C(N)C(C#N)(C#N)[C@H](c2ccoc2)[C@H]2CN(Cc3ccccc3)CC=C12` here?
**A.** active

**Q.** For `N#C/C(=C\c1ccc[nH]1)Sc1nc2ccccc2s1`, which outcome is on record?
**A.** inactive

**Q.** With `CC(=O)N(/N=C1\Sc2ccccc2C1=O)c1ccccc1C` as the compound, how does the outcome read?
**A.** inactive

**Q.** Which outcome does the source give for `O=C(NCCCc1ccccc1)c1cnc2n(c1=O)CCS2` here?
**A.** inactive

**Q.** Which outcome does the source give for `Cc1cc(C)c2c(N)c(C(=O)NC3CC3)sc2n1` here?
**A.** inactive

**Q.** Which outcome does the source give for `N#Cc1c(NC(=O)CSc2nc(N)cc(=O)[nH]2)sc2c1CCCCCC2` here?
**A.** inactive

**Q.** Which outcome does the source give for `Cc1cc(C)cc(C(=O)N2CC(=O)Nc3ccccc32)c1` here?
**A.** active

**Q.** With `Cc1cc(C)cc(-c2nc(-c3ccncc3)no2)c1` as the compound, how does the outcome read?
**A.** inactive

**Q.** With `c1c2c(cc3sc(N4CCCCC4)nc13)OCCO2` as the compound, how does the outcome read?
**A.** active

**Q.** Which outcome does the source give for `COc1ccc2nc(-c3cccc(N)c3)[nH]c2c1` here?
**A.** inactive

**Q.** With `Cn1c(=NC(=O)CCl)sc2ccccc21` as the compound, how does the outcome read?
**A.** active

**Q.** With `COc1ccc(CSc2nnc(C)n2N)cc1` as the compound, how does the outcome read?
**A.** inactive

**Q.** With `COc1ccccc1NC(=O)COc1ccc(CO)cc1Cl` as the compound, how does the outcome read?
**A.** inactive

**Q.** For `CN(C)c1cccc(C(=O)n2cc(C(=O)c3cc(F)ccc3O)cn2)c1`, which outcome is on record?
**A.** inactive

**Q.** Which outcome does the source give for `Cc1ccc(C2CC(c3ccco3)n3ncnc3N2)cc1` (stereo unspecified) here?
**A.** inactive

**Q.** For `CCCOc1ccccc1C1CC(=O)NC2=C1C(=O)CCC2` (stereo unspecified), which outcome is on record?
**A.** inactive

**Q.** Which outcome does the source give for `CN(C)c1ccc(-c2noc(-c3ccccc3O)n2)cc1` here?
**A.** active

**Q.** Which outcome does the source give for `CC1=CC(=C2C(=O)c3ccccc3C2=O)C=C(C)N1C` here?
**A.** inactive

**Q.** For `O=C(NCCCN1CCCC1=O)c1cc(=O)c2ccccc2o1`, which outcome is on record?
**A.** inactive

**Q.** With `CCCS(=O)(=O)C(=C1NCCO1)S(=O)(=O)CCC` as the compound, how does the outcome read?
**A.** inactive

**Q.** For `COc1ccc(OCc2ccc(C(=O)O)cc2)cc1`, which outcome is on record?
**A.** inactive

**Q.** Which outcome does the source give for `O=C1CC(N2CCC(c3nc4ccccc4o3)CC2)C(=O)N1c1ccc(Cl)cc1` (stereo unspecified) here?
**A.** inactive

**Q.** For `CCC(=O)c1ccc(OCC(O)CN2CCN(C(c3ccccc3)c3ccccc3)CC2)cc1` (stereo unspecified), which outcome is on record?
**A.** inactive

**Q.** Which outcome does the source give for `Cc1cc(C(=O)COC(=O)C2COc3ccccc3O2)c(C)n1CC1CCCO1` (stereo unspecified) here?
**A.** inactive

**Q.** With `COC(=O)c1ccc(C(=O)OC)c(NC(=O)CCC(=O)O)c1` as the compound, how does the outcome read?
**A.** inactive

**Q.** For `CC(/C=C/c1ccc(O)cc1)=N/O`, which outcome is on record?
**A.** inactive

**Q.** For `COc1cccc(CSc2nc3sc(C)c(C)c3c(=O)n2Cc2ccco2)c1`, which outcome is on record?
**A.** inactive

**Q.** With `CC(C)(C)NS(=O)(=O)c1ccc(CCC(=O)NCc2cccnc2)cc1` as the compound, how does the outcome read?
**A.** inactive

**Q.** For `O=C(CCl)Nc1cc(-c2ccccc2)nn1-c1ccccc1`, which outcome is on record?
**A.** active

**Q.** With `Cc1c(C(=O)Nc2ccncc2)oc2ccccc12` as the compound, how does the outcome read?
**A.** inactive

**Q.** For `O=C1CC(c2ccco2)c2ccc3ccccc3c2N1` (stereo unspecified), which outcome is on record?
**A.** inactive

**Q.** For `Cc1ccc(-c2csc(NC(=O)c3ccno3)n2)cc1`, which outcome is on record?
**A.** inactive

**Q.** For `Cn1c(-c2ccc(N)cc2)nc2ccccc21`, which outcome is on record?
**A.** inactive

**Q.** For `CCOc1ccc(OCc2ccc(C(=O)Nc3cccc(C)n3)o2)cc1`, which outcome is on record?
**A.** inactive

**Q.** Which outcome does the source give for `Cc1ccc(Cn2c(Sc3nnc(C)s3)nc3c2c(=O)[nH]c(=O)n3C)cc1` here?
**A.** inactive

**Q.** With `COCCNC(=O)CN1c2ccccc2CC1C` (stereo unspecified) as the compound, how does the outcome read?
**A.** inactive

**Q.** With `CC(=O)N(CCc1ccccc1C)Cc1cc2cc3c(cc2[nH]c1=O)OCO3` as the compound, how does the outcome read?
**A.** inactive

**Q.** Which outcome does the source give for `COc1cc(C2C(C#N)=C(C)NC3=C2C(=O)c2ccccc23)cc(OC)c1OC` (stereo unspecified) here?
**A.** active

**Q.** With `c1ccc(-c2cn3c(n2)CCC3)cc1` as the compound, how does the outcome read?
**A.** inactive

**Q.** With `Cc1ccc(C(=O)NNS(=O)(=O)c2ccccc2[N+](=O)[O-])cc1` as the compound, how does the outcome read?
**A.** inactive

**Q.** For `COc1cccc(-n2nnc3c(=O)n(Cc4c(F)cccc4Cl)cnc32)c1`, which outcome is on record?
**A.** inactive

**Q.** With `O=C(CNC(=O)c1ccco1)NCC(=O)OC(C(=O)c1ccccc1)c1ccc(Cl)cc1` (stereo unspecified) as the compound, how does the outcome read?
**A.** inactive

**Q.** For `CCn1c(=NC(=O)CN2C(=O)CCC2=O)sc2c(C)cc(C)cc21`, which outcome is on record?
**A.** inactive

**Q.** Which outcome does the source give for `c1ccc(-c2noc(C3CCCCC3)n2)nc1` here?
**A.** inactive

**Q.** For `CC(=O)n1nc(-c2ccccc2)nc1NCc1ccc(F)cc1`, which outcome is on record?
**A.** inactive

**Q.** Which outcome does the source give for `CCOc1nc(NC2CCCCC2)nc(NC(C)(C)C)n1` here?
**A.** inactive

**Q.** For `CCCCCC(=O)N(O)C1CC(=O)N(c2ccccc2)C1=O` (stereo unspecified), which outcome is on record?
**A.** inactive

**Q.** With `O=C(c1ccco1)N1c2ccccc2Sc2ccccc21` as the compound, how does the outcome read?
**A.** inactive

**Q.** With `O=C(c1csc2c1CCCC2)N1CCN(c2ncccn2)CC1` as the compound, how does the outcome read?
**A.** inactive

**Q.** For `Cc1ccccc1/C=C1\CCCc2ccccc2C1=O`, which outcome is on record?
**A.** inactive

**Q.** With `Cc1ccc(NC(=O)c2ccccc2)s1` as the compound, how does the outcome read?
**A.** active

**Q.** Which outcome does the source give for `COc1ccc(-c2c/c(=N\c3nc(-c4ccccc4)c(C)s3)c3ccccc3o2)cc1O` here?
**A.** active

**Q.** For `COC(=O)c1ccccc1NC(=O)CN1CCC(NC(=O)c2ccccc2C)CC1`, which outcome is on record?
**A.** inactive

**Q.** With `Nc1ccc2c(c1)C(=O)C(=O)c1ccccc1-2` as the compound, how does the outcome read?
**A.** active

**Q.** Which outcome does the source give for `COc1ccc(NC(=O)NCCCN2CCc3ccccc3C2)cc1` here?
**A.** inactive

**Q.** Which outcome does the source give for `CCOC(=O)c1ccc2nc3c(cc2c1)CCS3` here?
**A.** inactive

**Q.** With `CCOC(=O)c1c(C)oc2c(F)c(F)c(F)c(F)c2c1=O` as the compound, how does the outcome read?
**A.** active

**Q.** For `O=C(c1ccc(CS(=O)(=O)c2ccccc2)o1)N1CCOCC1`, which outcome is on record?
**A.** inactive

**Q.** Which outcome does the source give for `O=C(c1ccc(S(=O)(=O)Nc2ccccc2)cc1)N1CCOCC1` here?
**A.** inactive

**Q.** With `CC(=O)Nc1ccc(OCC(=O)c2ccc(C)cc2C)cc1` as the compound, how does the outcome read?
**A.** inactive

**Q.** For `COc1ccc2c(c1)Cc1sc(NC(=O)c3ccco3)nc1-2`, which outcome is on record?
**A.** inactive

**Q.** Which outcome does the source give for `O=C(Nc1ccncc1)C1COc2ccccc2O1` (stereo unspecified) here?
**A.** inactive

From PubChem BioAssay AID618 (Sanford-Burnham Center for Chemical Genomics, 2007)
